AMA1-RON2 inh – qHTS for Inhibitors of AMA1-RON; Towards Development of Antimalarial Drug Lead: Primary Screen; Plasmodium falciparum AMA1 (3D7) - RON2 peptide interaction; AlphaScreen AMA1-biotinylated RON2 peptide binding; Potency, µM (titrated, usually from 58.2 µM), without a hit: top-dose activity change, negative = inhibition, usual class: inhibitors; 360,000 tested, 0.2% active; AID 720542, 2013;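 also: 0% = vehicle wells and -100% = peptide control; nearly all actives have a fitted effect of over 45% in size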
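AMA1 (3D7) with his tag at 25 nM final met compounds first, then biotinylated RON2 peptide at 25 nM; detection used donor plus acceptor beads, 10 µg/mL apiece, read by AlphaScreen after 30 min at room temperature.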
HCV inh – qHTS Assay for Inhibitors of Hepatitis C Virus (HCV); Huh7.5.1 HCVcc-Cre infection, luciferase reporter, 44 h; Potency, µM (highest dose often 41.8 µM), without a hit: at the top dose activity change, negative = inhibition, actives largely listed as inhibitors; 340,000 tested, 3.4% active
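Infectious HCV cell culture screen: compound-treated cells (1,000/well, pre-plated 4 h) are infected with HCVcc-Cre at roughly 0.5 moi and grown 44 h. Infection is quantified by luciferase signal after 15 min substrate incubation at room temperature.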
Pf growth 48h – Primary qHTS for delayed death inhibitors of the malarial parasite plastid, 48 hour incubation; P. falciparum luciferase growth in erythrocytes, 48 h; Potency, µM (doses to about 28.7 µM), for the others: at the top dose activity change, negative = inhibition, most hits filed as inhibitors; 310,000 tested, 5.9% active; AID 504832, 2011
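Parasite viability was followed by luminescence of a genomically integrated firefly luciferase. Cultures held 0.1% parasitemia at 2% hematocrit (final), incubated under 5% CO2 at 37 C.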
Pf growth 96h – Primary qHTS for delayed death inhibitors of the malarial parasite plastid, 96 hour incubation; P. falciparum luciferase reporter growth, 96 h; Potency, µM (series often up to 28.7 µM), for the others: at the highest dose activity change, negative = inhibition, actives largely listed as inhibitors; 320,000 tested, 6.9% active
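Parasite growth measured via integrated firefly luciferase reporter in P. falciparum. Infected erythrocytes at 2% hematocrit, 0.05% parasitemia final were treated 96 hours at 37 C under 5% CO2, and luminescence was read.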
Numbers without * were called inactive; ? = inconclusive; / = no result shown; [ ] = another dose, or the depositor's remark. Only some compounds are listed: those with a hit (about 11% of all), similar ones and a draw of the others. Calls follow the shape of the dose curve; as a rule, active = well fitted curve in the direction sought with a large enough effect; inconclusive = small, poorly fitted or top-dose-only effect, or another doubt; inactive = no such curve, though single readings can be large; an effect the other way counts as inactive or inconclusive. Unless noted, % is scaled to controls: 0 for no effect and ±100 for the full control effect; potency is read from the fitted curve at half-maximal effect.

SMILES	AMA1-RON2 inh	HCV inh	Pf growth 48h	Pf growth 96h
CC(C(=O)Nc1ccccc1-c1ccccc1)N1CCN(C(=O)c2ccccc2)CC1 (stereo not drawn)	1.7%	-2.6%	?	?
CCOC(=O)C1CCN(C(=O)C2CCN(c3nc4ccc(OC)cc4s3)CC2)CC1	-11.5%	?	?	10.4µM*
CC(C)(C)C(=O)N(Cc1ccc(Cl)cc1)c1cnccn1	-0.6%	?	3.29µM*	5.22µM*
O=C(COc1ccccc1Cl)Nc1ccc(NC(=O)c2ccco2)cc1	3.0%	-14.7%	-26.0%	6.4%
CC(C(=O)Nc1ccccc1-c1ccccc1)N1CCN(Cc2ccccc2)CC1 (stereo not drawn)	-21.2%	-21.4%	13.1µM*	?
Cc1cc(Oc2cccc3c2S(=O)(=O)N(C2CCCC2)CC(COCc2ccccc2)O3)cc(C)c1C (stereo not drawn)	-2.7%	-1.0%	/	/
CCOC(=O)/C(=N/Nc1ccc(OC)cc1)N1CCCc2ccccc21	22.4µM*	-3.2%	?	?
O=C(CN1CCN(C(=O)c2c(F)cccc2F)CC1)Nc1ccccc1C(F)(F)F	4.7%	13.5%	3.1%	-7.8%
CCC1CCCCN1CCCNC(=O)c1cn(CC)c2ccc(S(=O)(=O)N3CCc4ccccc4C3)cc2c1=O (stereo not drawn)	9.6%	12.6µM*	26.2%	22.3%
CN(C)c1ccc(/C=C/C(=O)c2ccccc2O)cc1	14.1µM*	-25.9%	448.5%	0.0%
CCOC(=O)c1cccc(-n2c(C)nc3ccccc3c2=O)c1	1.8%	7.1%	17.6%	9.28µM*
CN1CCN(S(=O)(=O)c2ccc(NC(=O)c3ccccc3Cl)cc2)CC1	22.6%	13.3%	3.8%	0.0%
CC(=O)c1cccc(NC(=O)/C=C/c2ccc(S(=O)(=O)N3CCOCC3)cc2)c1	-10.3%	?	/	/
CCc1nn(CC(=O)NCc2cccnc2)c(=O)c2cc3occc3n12	0.0%	?	23.6%	10.4µM*
Cc1cc(/C=C2/SC(=S)N(c3ccc([N+](=O)[O-])cc3)C2=O)c(C)n1-c1cccnc1	-10.3%	2.51µM*	13.1µM*	16.4%
Cc1ccccc1NC(=O)COC(=O)c1ccc(S(=O)(=O)N2CCCC2)cc1	-1.6%	4.8%	20.1%	23.3%
O=C1CCCN1c1ccc(S(=O)(=O)NCc2ccc(F)cc2)cc1	2.4%	-1.7%	20.5%	?
CCN1CCN(CCc2nc3cc(NC(=O)COc4ccc(Cl)cc4)ccc3n2C)CC1	14.4%	?	5.22µM*	6.57µM*
Fc1ccc2[nH]c3c(N4CCN(C5CCCCC5)CC4)ncnc3c2c1	/	/	2.33µM*	-0.3%
CCC(Oc1ccc(F)cc1)C(=O)N1CCCCCCC1 (stereo not drawn)	32.2%	15.3%	0.7%	0.0%
Cc1sc(NC(=O)CSC2=NCCS2)nc1-c1ccccc1	-20.7%	?	/	-57.6%
C=CCn1c(SCC(=O)N(C)C)nc2sc3c(c2c1=O)CCC3	5.9%	15.4%	-6.8%	-14.1%
COCc1cc(CNC(=O)C2CCC(=O)N(Cc3ccccc3F)C2)[nH]n1 (stereo not drawn)	14.6%	-0.3%	12.2%	22.9%
COc1cc(-c2nnc(-c3cc(OC)c(OC)c(OC)c3)o2)cc(OC)c1OC	3.4%	?	?	4.2%
COC(=O)[C@]1(CC(C)C)N[C@H](c2ccc(-c3ccc(C(C)=O)cc3)cc2)[C@@H]2C(=O)N(C)C(=O)[C@@H]21	-6.8%	9.2%	/	/
SMILES	AMA1-RON2 inh	HCV inh	Pf growth 48h	Pf growth 96h
CCN(CC)CCCN(C(=O)c1ccco1)c1nc(-c2ccc(Cl)cc2)cs1	-8.2%	11.2µM*	1.47µM*	?
O=c1[nH][nH]c2c1C(c1ccc(Cl)c(Cl)c1)OC(CCc1ccccc1)C2 (stereo not drawn)	94.1%	/	/	/
Cc1ccccc1OCCn1cnc2cc([N+](=O)[O-])ccc2c1=O	8.5%	-5.1%	?	0.0%
CCOC(=O)c1cnc2ccc(OCC)cc2c1N(C)Cc1ccccc1	-16.9%	11.2µM*	?	?
CCc1cc(=O)oc2cc(C)cc(OC(C)C(=O)NCCN3CCOCC3)c12 (stereo not drawn)	-6.6%	-3.7%	?	?
COc1cc2ccccc2cc1C(=O)OCC(=O)N(CC(C)C)c1c(N)n(Cc2ccccc2)c(=O)[nH]c1=O	14.7%	?	10.4µM*	?
COc1cc(CNc2cc(C)ccc2C)cc(OC)c1OC	-8.1%	-16.2%	5.22µM*	?
COc1cc(OC)c(NC(=O)C2CCN(S(=O)(=O)c3ccc4c(c3)CC(C)N4C(C)=O)CC2)cc1Cl (stereo not drawn)	14.4%	?	0.0%	0.0%
O=C(O)c1cc2n(n1)C(C(F)(F)F)CC(C1CC1)N2 (stereo not drawn)	-8.7%	4.1%	2.08µM*	52.2%
CCOc1ccc(C(C(=O)NCC2CCCO2)N(C(=O)c2snc(C(N)=O)c2N)c2ccccc2F)cc1 (stereo not drawn)	-14.0%	?	?	?
O=C(CSc1nnc(-c2cccs2)n1CC1CCCO1)c1cc2ccccc2o1 (stereo not drawn)	-2.4%	-13.1%	29.9%	11.7µM*
CCC(C)/C(C)=N/NC(=O)CSc1nc2ccccc2[nH]1 (stereo not drawn)	6.5%	1.4%	0.0%	6.5%
CCOc1c2ccc(C(=O)NC3CCCc4ccccc43)cc2nn1C (stereo not drawn)	-5.4%	?	25.2%	0.1%
CN(C(=O)c1ccc(-c2ccccc2)cc1)C1CCCCC1	17.6%	-19.8%	/	/
COc1cccc(COc2ccccc2C2Nc3ccc(Br)cc3C(=O)N2NC(=O)c2ccncc2)c1 (stereo not drawn)	42.2%	?	?	?
C/C=C/C=C/C(=O)N1CC[C@]23c4ccccc4N[C@H]4N(C)c5cccc6c5[C@]42CCN([C@H]6C2OC2(C)C)[C@H]13 (stereo partly drawn)	?	?	11.7µM*	38.4%
Oc1ccc2ccccc2c1CN1CCCC1	-3.8%	9.8%	13.1µM*	37.6%
CCN(CC)c1ccc(/C=N/Nc2nc3ccccc3[nH]2)cc1	12.4%	12.6µM*	1.85µM*	2.62µM*
COc1cc(CN2CCC(C(=O)NCC(C)(C)CN(C)C)CC2)ccc1OCc1ccccc1	-21.0%	?	9.28µM*	?
FC(F)Oc1ccc(NC(=S)Nn2cnnc2)cc1	14.3%	5.01µM*	-17.4%	0.0%
CC(=O)C1=C(C)NC(SCC(=O)Nc2nccs2)=C(C#N)C1c1ccccc1Cl (stereo not drawn)	-6.7%[11.6 µM]	-8.2%	?	?
CCOc1cc(/C=N/NC(=O)c2ccc(N(C)S(=O)(=O)c3ccccc3)cc2)ccc1OC	-27.4%	8.91µM*	-15.7%	-0.6%
COCCN1C=C(C(=O)OC)C(c2ccc(Cl)cc2)C(C(=O)OC)=C1	45.6%	-5.5%	10.4µM*	0.0%
Cc1ccc2nc(-c3ccccc3)cc(C(=O)Nc3cccnc3)c2c1	13.3%[11.6 µM]	2.5%	2.08µM*	1.65µM*
COc1ccc2c(C)c(CC(=O)N3C[C@H]4C[C@@H](C3)c3cccc(=O)n3C4)c(=O)oc2c1OC	-2.3%	-23.9%	?	?

Compound activity: PubChem BioAssay, National Center for Advancing Translational Sciences (NCATS)
